According to PubChem BioAssay (Tox21):
Inconclusive results are not listed. The source made the active and inactive calls. Unless noted, calls follow the shape of the dose curve; as a rule, active = well fitted curve in the direction sought with a large enough effect in the repeat runs; inconclusive = weak or mixed curves; inactive = no such curve, though single readings can be large; an effect the other way counts as inactive or inconclusive.

How the values were obtained:
[1] = qHTS assay to identify small molecule agonists of the RXR signaling pathway - cell viability counter screen (AID 1159529);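 also: HEK 293T cells carrying an RXR-alpha UAS beta-lactamase reporter; nearly all actives have a fitted effect of over 50% in size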
Outline: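 RXR-alpha-UAS-bla HEK 293T cells in medium with 2% charcoal-stripped FBS were preincubated 5 hr, then exposed to compounds for 16 hr at 37 C. Viability was read as CellTiter-Glo luminescence after 30 min at room temperature.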

[2] = qHTS assay to identify small molecule antagonists of the retinoid acid receptor (RAR) signaling pathway - cell viability counter screen (AID 1159551); also: nearly all actives have a fitted effect of over 35% in size
Outline: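 C3RL4 cells were seeded overnight at 37 C, then treated with compounds plus 1 uM (final) retinol for 6 h at 37 C. Viability was read as ATP by CellTiter-Glo luminescence after 30 min at room temperature.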

[3] = qHTS assay to identify small molecule antagonists of the retinoic acid receptor (RAR) signaling pathway (AID 1159552; also: nearly all actives have a fitted effect of over 50% in size)
Outline: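 RARE-luc C3RL4 cells; cpds + 1 uM (final) retinol, 6 hr, 37 C/5% CO2; luciferase reagent, 30 min RT, luminescence readout. Inhibitors of retinol-driven signal scored.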

[4] = qHTS assay to identify small molecule agonists of the retinoic acid receptor (RAR) signaling pathway (AID 1159553); conditions: C3RL4 RARE luciferase reporter, agonist, 6 h; activation: at 73.3 µM (top of the series) unless noted
Outline: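 C3RL4 cells carrying a RARE luciferase reporter were plated overnight at 37 C, then exposed to compounds in DMSO for 6 hr at 37 C and 5% CO2. Luminescence was read 30 min after luciferase reagent addition at room temperature.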

[5] = qHTS assay to identify small molecule antagonists of the estrogen related receptor (ERR) signaling pathway from Tox21 library - cell viability counter screen (AID 1224834); also: nearly all actives have a fitted effect of over 30% in size
Outline: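 ERR reporter cells were plated 6 h before compound addition, then exposed to test compounds in DMSO for 17.5 h at 37 C. Viability was read as CellTiter-Fluor fluorescence after a 30-minute incubation at 37 C.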

[6] = biological target: Luciferin 4-monooxygenase (Photinus pyralis) (UniProt P08659); experiment: qHTS assay to identify small molecule inhibitors of firefly luciferase (AID 1224835); also: nearly all actives have a fitted effect of over 25% in size
Chain of Luciferin 4-monooxygenase (Photinus pyralis) (P08659 whole entry, looked up): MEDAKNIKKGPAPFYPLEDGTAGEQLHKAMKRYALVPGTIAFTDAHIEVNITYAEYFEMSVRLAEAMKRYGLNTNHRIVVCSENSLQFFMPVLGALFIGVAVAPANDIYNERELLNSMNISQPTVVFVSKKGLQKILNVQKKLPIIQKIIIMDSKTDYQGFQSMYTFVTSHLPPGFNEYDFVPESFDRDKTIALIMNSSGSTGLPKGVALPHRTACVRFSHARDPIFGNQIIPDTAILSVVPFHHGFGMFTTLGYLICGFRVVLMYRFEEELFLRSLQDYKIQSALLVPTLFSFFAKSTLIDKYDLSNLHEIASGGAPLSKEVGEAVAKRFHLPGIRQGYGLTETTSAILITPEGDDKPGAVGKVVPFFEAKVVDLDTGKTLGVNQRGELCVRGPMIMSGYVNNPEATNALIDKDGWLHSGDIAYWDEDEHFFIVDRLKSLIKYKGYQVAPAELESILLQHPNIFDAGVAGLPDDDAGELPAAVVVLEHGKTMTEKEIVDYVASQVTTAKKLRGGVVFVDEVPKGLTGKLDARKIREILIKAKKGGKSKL
Outline: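 Quantitative HTS format; KM concentrations of both substrates. Purified P. pyralis FLuc activity quantified from luminescence images.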

[7] = qHTS assay to identify small molecule agonists of the constitutive androstane receptor (CAR) signaling pathway - cell viability counter screen (AID 1224836); also: nearly all actives have a fitted effect of over 45% in size
Outline: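 HepG2 cells stably carrying hCAR and a CYP2B6-2.2kb reporter were plated 4 h, then given compounds at 15 concentrations plus PK11195 (final 0.75 uM). After 23 h at 37 C, viability was read by CellTiter-Fluor fluorescence.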

[8] = qHTS assay to identify small molecule antagonists of the constitutive androstane receptor (CAR) signaling pathway - cell viability counter screen (AID 1224837); also: nearly all actives have a fitted effect of over 45% in size
Outline: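 HepG2 cells stably expressing hCAR and a CYP2B6-2.2kb reporter were plated and pre-incubated 4 hr at 37 C/5% CO2, then given compounds at 15 concentrations plus 50 nM CITCO (final). After 23 hr, viability was read by CellTiter-Fluor fluorescence.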

[9] = biological target: Nuclear receptor subfamily 1 group I member 3 (Homo sapiens) (UniProt Q14994); experiment: qHTS assay to identify small molecule antagonists of the constitutive androstane receptor (CAR) signaling pathway (AID 1224838); also: nearly all actives have a fitted effect of over 40% in size
Chain of Nuclear receptor subfamily 1 group I member 3 (Homo sapiens) (Q14994 whole entry, looked up): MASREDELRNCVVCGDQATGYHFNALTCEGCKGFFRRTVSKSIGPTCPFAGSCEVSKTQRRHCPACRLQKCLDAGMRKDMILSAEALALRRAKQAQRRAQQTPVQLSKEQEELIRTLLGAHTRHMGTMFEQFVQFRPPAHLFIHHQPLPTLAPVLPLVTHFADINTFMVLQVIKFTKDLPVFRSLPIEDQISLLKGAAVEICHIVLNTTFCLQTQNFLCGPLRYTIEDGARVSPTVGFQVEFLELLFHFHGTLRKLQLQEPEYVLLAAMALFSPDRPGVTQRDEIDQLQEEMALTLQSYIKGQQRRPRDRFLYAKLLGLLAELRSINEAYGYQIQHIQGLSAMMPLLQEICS
Outline: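 HepG2 cells stably co-transfected with hCAR and a CYP2B6-2.2kb luciferase reporter were seeded 4 h before compound addition at 15 concentrations. Cells were stimulated with 50 nM CITCO (final) for 24 h at 37 C; luciferase luminescence was then read.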

[10] = biological target: Nuclear receptor subfamily 1 group I member 3 (Homo sapiens) (UniProt Q14994); experiment: qHTS assay to identify small molecule agonists of the constitutive androstane receptor (CAR) signaling pathway (AID 1224839);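 also: HepG2 cells stably carrying human CAR and a CYP2B6 luciferase reporter; nearly all actives have a fitted effect of over 15% in size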
Outline: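 HepG2 cells stably expressing hCAR and a CYP2B6-2.2kb luciferase reporter were treated with compounds at 15 concentrations plus 0.75 uM PK11195 (final) for 24 h at 37 C; luminescence was read after ONE-Glo addition.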

[11] = qHTS assay to identify small molecule antagonists of the estrogen related receptor signaling pathway with the pleiotropic PPARgamma coactivator (PGC) from Tox21 10K library - cell viability counter screen (AID 1224840; active = well fitted cell-killing curve with a large enough effect in the repeat runs, not every such curve was filed as active; also: nearly all actives have a fitted effect of over 40% in size)
Outline: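 PGC/ERR cells were seeded at 2,000 cells/well and left 6 hours at 37 C/5% CO2 before pin-tool addition of compounds in DMSO. After 17.5 hours at 37 C, CellTiter-Fluor was added and fluorescence read 30 minutes later.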

[12] = biological target: Thyrotropin receptor (Homo sapiens) (UniProt P16473); experiment: qHTS assay to identify small molecule agonists of the thyroid stimulating hormone receptor (TSHR) signaling pathway (AID 1224843; calls by dose curve; also: nearly all actives have a fitted effect of over 45% in size)
Chain of Thyrotropin receptor (Homo sapiens) (P16473 whole entry, looked up): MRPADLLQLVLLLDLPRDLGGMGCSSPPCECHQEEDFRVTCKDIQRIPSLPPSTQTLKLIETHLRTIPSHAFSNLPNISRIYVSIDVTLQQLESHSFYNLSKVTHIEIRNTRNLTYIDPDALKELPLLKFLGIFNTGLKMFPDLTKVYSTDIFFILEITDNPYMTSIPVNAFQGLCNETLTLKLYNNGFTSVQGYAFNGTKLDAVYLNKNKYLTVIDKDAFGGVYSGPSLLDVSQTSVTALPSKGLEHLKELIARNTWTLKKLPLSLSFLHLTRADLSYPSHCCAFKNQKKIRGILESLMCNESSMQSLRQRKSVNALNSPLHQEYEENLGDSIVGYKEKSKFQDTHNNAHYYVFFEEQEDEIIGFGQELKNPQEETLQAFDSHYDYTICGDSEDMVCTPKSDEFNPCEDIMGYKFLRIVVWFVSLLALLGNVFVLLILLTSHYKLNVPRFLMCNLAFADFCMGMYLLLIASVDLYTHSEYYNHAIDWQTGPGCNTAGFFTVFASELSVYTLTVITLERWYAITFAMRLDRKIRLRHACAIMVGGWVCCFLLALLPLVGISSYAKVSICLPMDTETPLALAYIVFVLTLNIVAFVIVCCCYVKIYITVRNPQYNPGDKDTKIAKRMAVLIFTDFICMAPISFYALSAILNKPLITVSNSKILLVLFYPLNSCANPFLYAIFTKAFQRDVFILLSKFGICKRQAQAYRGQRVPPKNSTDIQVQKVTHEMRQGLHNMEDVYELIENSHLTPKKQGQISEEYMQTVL
Outline: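 TSHR-expressing HEK293 cells (800 per well) were exposed to compounds for 30 min at room temperature. cAMP was then detected by HTRF competition with cAMP-d2 and anti-cAMP cryptate, read after 1 h at room temperature. Fifteen concentrations, triplicate.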

[13] = qHTS assay to identify small molecule antagonists of the estrogen related receptor signaling pathway with the pleiotropic PPARgamma coactivator (PGC) from Tox21 10K library (AID 1224841; call rule not given here; also: actives are mostly falling curves and most rising ones were filed inactive; nearly all actives have a fitted effect of over 50% in size)
Outline: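 PGC/ERR reporter cells were seeded at 2,000 cells/well and held 6 hours at 37 C/5% CO2 before pin-tool addition of compounds in DMSO. After 18 hours at 37 C, One-Glo was added and luminescence read after 30 minutes at room temperature.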

[14] = qHTS assay to identify small molecule agonists of the estrogen related receptor signaling pathway with the pleiotropic PPARgamma coactivator (PGC) from Tox21 10K library (AID 1224842); also: nearly all actives have a fitted effect of over 15% in size
Outline: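 PGC/ERR reporter cells (NTP line) were seeded 2,000 per well, rested 6 h at 37 C/5% CO2, then pin-dosed with compounds in DMSO for 18 h at 37 C; luciferase read by One-Glo luminescence after 30 min at room temperature.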

Measured: Potency

CCCCC(=O)O
inactive: [1] | [2] | [3] | [4] | [5] | [6] | [7] | [8] | [9] | [10] | [11] | [12]

CC/C(C)=N/O
inactive: [1] | [2] | [3] | [4] | [5] | [6] | [7] | [8] | [9] | [10] | [11] | [12]

CC(=O)OC/C=C(\C)CCC=C(C)C
inactive: [1] | [2] | [3] | [4] | [5] | [6] | [7] | [8] | [9] | [10] | [11] | [12]

C=CC(=O)NCOCCCC
inactive: [1] | [2] | [3] | [4] | [5] | [6] | [7] | [8] | [9] | [10] | [11]

O=Cc1ccc(CO)o1
inactive: [1] | [2] | [3] | [4] | [5] | [6] | [7] | [8] | [9] | [10] | [11] | [13] | [14] | [12]

NC(=O)NC(N)=O
inactive: [1] | [2] | [3] | [4] | [5] | [6] | [7] | [8] | [9] | [10] | [11] | [12]

COc1c(Cl)ccc(Cl)c1C(=O)O
inactive: [1] | [2] | [3] | [4] | [5] | [6] | [7] | [8] | [9] | [10] | [11] | [12]

CCCCCNCCCCC
inactive: [1] | [2] | [3] | [4] | [5] | [6] | [7] | [8] | [9] | [10] | [11] | [12]

C1CCCNCC1
inactive: [1] | [2] | [5] | [6] | [7] | [8] | [9] | [10] | [11] | [13] | [14] | [12]

C[n+]1ccn(CCO)c1
inactive: [1] | [2] | [3] | [4] | [5] | [6] | [7] | [8] | [11] | [13] | [14]

CC(C)c1ccc(C(C)C)cc1
inactive: [1] | [2] | [5] | [6] | [7] | [8] | [9] | [10] | [11] | [12]
